In the supplement of paper PMC4466236:
Over roughly 33,000 sequences, “E-score (dimensionless, -0.5 to 0.5)” has its median near -0.058; the highest 2% begin near 0.35. Shown is part of a subset that was picked to be rich in the highest values.

Test system: MvaT
Assay: PBM 8-mer E-score (mean of HK and ME arrays) (E-score (dimensionless, -0.5 to 0.5)); higher = stronger relative binding preference
Method in brief: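 Full-length P. aeruginosa MvaT carrying an N-terminal glutathione S-transferase tag was tested by protein binding microarray following a previously described protocol. Two universal double-stranded 60-mer arrays, ME and HK, were used, each with a constant 25-mer primer region and a variable 35-mer region covering all 8-mers. The rank-based E-score is the mean of the two arrays, parsed with a custom script. Its range runs from -0.5 to 0.5 for each 8-mer.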

Sequence	PBM 8-mer E-score
CGAAATAC	0.0434
ATATTTGC	0.351
AGCACGGA	-0.111
ACGATTAT	0.245
ATAATGTA	0.401
CACTTAAA	0.0563
TACTGTAA	0.336
CTAGTTAA	0.36
AAGAATAT	0.316
AAGAAGAC	-0.0906
CTTACGCA	-0.158
AATATACC	0.324
GCTATTAC	0.121
CATATTAG	0.305
CAGTATTA	0.289
CCGCAGAC	-0.181
CGAAATGC	-0.0574
ACATAAAA	0.23
ACTGTGAC	0.0208
CAATAAAA	0.286
AGGGGCGA	-0.155
AAAATACA	0.25
GATAACAA	0.263
ATATATAG	0.468
AACATCCC	2.53e-05

Sequence	PBM 8-mer E-score
ATTTTATC	0.202
CGCACACG	-0.149
GAACGTTA	0.207
GCACTTCA	-0.102
AAGTATTA	0.388
ATCTTCCC	-0.117
ACTAATAG	0.199
ATAATACC	0.333
ATATACTG	0.322
AACTGTGG	-0.0417
ATTAAAAC	0.301
TAGTCGGA	-0.0242
CCAATATC	0.194
AAGAAACT	0.186
CGGTACTA	-0.0157
ATATATGG	0.42
ACTTAATA	0.4
AGGCATAA	-0.0265
ATTGGATG	0.131
ACAATTAT	0.378
AAAGTTTA	0.353
AGGAGGAA	-0.174
AAACTTAT	0.381
ACGGTTTC	-0.215
TACGAGGA	-0.05

Sequence	PBM 8-mer E-score
TATATGAA	0.382
CTAACTTC	0.168
CATACATA	0.277
ACTATTAC	0.32
CTATTCTA	0.131
ATTAAGAG	0.297
ACAAATGC	0.0069
GGAGCCAC	-0.325
CTAATAGA	0.184
CCCGGATA	-0.0749
CTTAACTA	0.305
GAACAATA	0.267
AGCTCCCG	-0.29
CAAAGTAG	0.0209
CATATAGG	0.151
AAAGCCTA	0.125
CTCTCATA	0.00755
GACAAATC	-0.0221
TACTATAA	0.387
GAAAAAAA	0.0648
CAGAGCCC	-0.374
GCATATGA	0.176
AGAACTTG	0.214
CTTGGTTA	0.0108
AGCAGGCC	-0.328

Sequence	PBM 8-mer E-score
ACTATATC	0.268
GAAACTTA	0.235
CGTAAATA	0.236
AGTGCTAC	-0.0841
ATAACTTA	0.429
TGCCGGCA	-0.0619
AACCTACC	-0.156
ATTGCGCA	0.111
GACAGAAC	-0.0903
ATTATCTA	0.269
AGTTTTAG	0.162
AGAATAAT	0.411
CATATAAC	0.415
AATACACG	0.159
ACTAACTG	0.191
ACACATTG	0.113
CTATAGTA	0.223
AGCGGTGG	-0.209
ACTTATGG	0.206
AAATAACC	0.375
CCCGTGCG	-0.273
GAAAATAC	0.134
GTTAAAAA	0.239
AGGTCGTG	-0.0505
ATAACTGG	0.213

Sequence	PBM 8-mer E-score
AATATTCG	0.326
ATCGCCAT	0.016
ATGTTAAG	0.178
AACCTGGA	-0.275
AAACATAC	0.284
TGCGGAAA	0.107
ATCTACTG	0.0718
AGACTTCC	-0.21
TGCATCCA	-0.0802
TCTATTAA	0.285
CCTCAAAC	-0.125
GGTTATAA	0.344
CGGAGCCA	-0.2
ACACCTCC	-0.0337
CAGTAGCC	-0.125
CATATCAA	0.174
CCACCGTC	-0.258
GATAATGC	0.151
ACATCTTC	0.185
CCTGGCGC	-0.207
AACTTAGT	0.289
AATTATTC	0.352
AAATATGT	0.348
AATAACGA	0.326
AAATAAGA	0.309

Sequence	PBM 8-mer E-score
CTATAGAG	-0.125
GCTAGGCA	-0.187
AACTTAAT	0.381
GTATACAC	0.209
GTTGCATA	0.0505
GAAACATA	0.343
AGGAATTA	0.226
ACTATTAA	0.411
AACATAAC	0.245
AATATTTG	0.349
AAGTAATT	0.392
ATTCTTGA	0.0466
ACTATTCT	0.208
AATATCAA	0.338
ACCTGCAC	-0.11
GAAGTTCA	0.16
CACATAAG	0.122
TAAATTAA	0.437
GAACATTC	-0.0126
GGCCAGAA	-0.026
ATTATGTA	0.377
CCCTTCAG	-0.27
ATACCGAG	-1.06e-05
AATGTATA	0.366
ACAATAAG	0.276

Sequence	PBM 8-mer E-score
GAATAAAC	0.192
TACGAGCA	-0.0785
ATTAATGG	0.262
AAGAGAAT	0.126
AAATATCA	0.304
AGTATAAA	0.381
CATATAAA	0.365
CGCGCTTC	-0.107
ATCCCTTC	-0.172
ATATCTAG	0.252
TTAATAAA	0.432
ATATAAAA	0.431
AGTATTAT	0.42
AAGAATTA	0.295
CACAACCG	-0.028
ATCTATTA	0.301
ACTAGTAG	0.0918
CACGTCTC	-0.173
CCTGGTAA	-0.0325
TTCCAGAA	0.055
TGATAACA	0.16
TATACTAA	0.391
CACAACGA	0.0491
AAACTATT	0.371
CTGAGCAA	-0.0891

Sequence	PBM 8-mer E-score
ACTCATCA	0.0732
AAGTTTTA	0.318
GCATAATA	0.339
AGTTCGAT	0.171
AGTTTAAT	0.379
GGGCCACC	-0.382
AGTAGACA	-0.00875
ATGTATTA	0.399
AACCACTG	-0.0219
TGGCAACA	-0.122
AGTATAAT	0.336
AAGGAATG	0.0374
ACAACTTA	0.357
CCAATCGG	-0.128
AATTGTTA	0.377
ATTAGCCC	0.0535
AAAAGTTA	0.371
CACCTAAG	-0.143
GACCGCTA	-0.115
GAGGCCCA	-0.232
GATAATGA	0.225
AGCGCGAT	-0.196
CGAAATTC	0.192
ATATACAG	0.379
ATAATTAT	0.467

Sequence	PBM 8-mer E-score
AATTTATA	0.46
TACCTCAA	0.05
ATGTATTG	0.244
AGCTGGTA	-0.107
AGTGCTAT	0.172
AAATACTG	0.244
ATAATCTC	0.337
CGGAGACA	0.0514
GAACATAA	0.256
AACAATAT	0.362
GCTAATTA	0.352
GGGATTAA	0.144
AATACATT	0.374
GCCGTCAC	-0.163
CTTGTCGC	-0.147
AATTACAT	0.327
CGGAGGGA	-0.311
CACTAATA	0.323
GCGTATAA	0.201
GCAATACA	0.0621
CATTACAA	0.166
CTCTACTC	-0.0821
ATATTCTA	0.348
CTGTTATA	0.359
GGAAATAA	0.31

Sequence	PBM 8-mer E-score
AGGTATGA	0.12
GACAAATA	0.297
ATTGTTAA	0.393
ATAACAAC	0.228
GACATATA	0.362
CCATCAAC	-0.145
TCTAATAA	0.332
TAATAAGA	0.375
AAGTTATG	0.349
CTATAACC	0.155
CACATAAA	0.179
CAATAAAC	0.254
TATTGTAA	0.379
CCTGGGTC	-0.264
ATAATTCC	0.254
ATTATTCA	0.328
TGATATAA	0.353
CAATGTCC	-0.106
CTAATACA	0.325
CTATATTC	0.204
GCTTAAAC	0.121
AACTTAAA	0.352
ATAGAGAG	0.188
GAATATAA	0.38
AAGTTGTC	0.168

Sequence	PBM 8-mer E-score
TGGCGACA	-0.132
CATATTCA	0.184
GCAATCCA	-0.0685
ACACATTA	0.355
GTTTTTCA	0.0388
ATTCGGTG	-0.00558
GCGAGTCA	-0.112
AATATTCC	0.375
CGTAAGAC	-0.107
ATACAAAT	0.35
AGAAAGGC	-0.118
AAAGTAAC	0.206
ATCTAATA	0.321
CAAATGTA	0.0762
AGTAATTC	0.144
ACGTTGAT	0.0529
CCACGCGC	-0.112
CTGAAAAG	-0.0791
GGTATACA	0.201
ATTTAAGA	0.239
ATCGTATA	0.115
CACTCCTG	-0.121
GCCTGTCC	-0.241
AGAGAAAT	0.134
CATAAATG	0.112

Sequence	PBM 8-mer E-score
GATAAATA	0.382
GATAGAAA	0.105
CTGTGCTA	-0.0139
GCCCCACC	-0.292
AGCCGCCT	-0.243
AAGGAGTC	-0.047
CAGTTGAC	0.0902
AACTTTCT	0.22
CATGGAGC	-0.21
CGGTCCGA	-0.24
TAGTATAA	0.384
ACACCGGC	-0.133
CTAATTGA	0.11
AGTTTTAT	0.351
AAATAGTG	0.136
AGCTGTCA	-0.156
TAAATTTA	0.414
CAATGTAA	0.236
CTTATATA	0.452
TGATTAAA	0.27
AAATAACA	0.336
ACATAGTC	0.172
ACAGGTTG	-0.21
TAACTTAA	0.406
GTGTATTA	0.276

Sequence	PBM 8-mer E-score
ACGACCTC	-0.143
AAAAAATT	0.153
AATTTATC	0.276
AATATTAC	0.372
AGAACTTA	0.256
CAATACTC	0.106
CGTATTAG	0.0961
AACATAAT	0.371
AAAAATTT	0.298
GTTTTATA	0.243
TATAACGA	0.374
GATATTCA	0.0985
CCATTAAA	0.329
ACACAACG	-0.0104
AGGTTCCG	-0.212
AGACGAAC	-0.107
CAATAATG	0.322
TCACGCAA	-0.124
AATTACGT	0.263
CCCTAAGA	-0.184
AAATATCC	0.253
AAAAGTTG	0.221
ATGATATA	0.262
AATATTGG	0.278
AGCTGGGG	-0.186

Sequence	PBM 8-mer E-score
ATACACTC	0.143
ATAACTAC	0.272
GCCGAACC	-0.115
AAAAAGTT	0.357
GATTACAA	0.188
GCAATATA	0.414
GGGCTGAA	-0.257
AAAAGTCA	0.0201
CTTAATAC	0.286
GAAAGTGA	0.135
CCTTCAAA	-0.128
CAGTGGAC	0.0119
AAATTATT	0.401
GTTATAGA	0.222
AACAACTC	0.185
CCACCCTA	0.0237
AAAACGAC	0.0691
CGCCTAAG	-0.113
GAATAAGC	0.194
